For 19 sequences, binding signal results are on record in paper PMC13541613, “GHT-SELEX demonstrates unexpectedly high intrinsic sequence specificity and complex DNA binding of many human transcription factors”.

Common to all, as to experiment: HT-SELEX; 20 mM HEPES pH 7, 140 mM KCl, 5 mM NaCl, 1 mM K2HPO4, 2 mM MgSO4, 100 uM EGTA, ZnSO4, 0.1% Tween20; room temperature, 1 h; high values mean tight binding
Holding throughout (settings): protein: ivt; tags: eGFP (N-terminal); dsDNA, one strand shown

One assay deals with ZNF721 full-length (Homo sapiens, UniProt Q8TF20-2 1-923). In a few lines:
(§1)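 In HEPES/KCl low-stringency buffer with Tween20, a bead-immobilised tagged transcription factor (full-length or DNA-binding-domain fragment, from HEK293 lysate or cell-free extract) was incubated with a randomized 40-base DNA library for 1 h at room temperature. DNA retained after washing was heat-eluted, amplified by PCR over successive cycles and Illumina-sequenced, giving ~3 million 60 bp reads per sample. The reported binding signal, a relative k-mer count in those selected reads, rises with tighter binding.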

The next assay concerns the target ZNF721 DBD1 (Homo sapiens, UniProt Q8TF20-2 29-461). In a few lines: as §1
A further assay concerns the target ZNF721 DBD2 (Homo sapiens, UniProt Q8TF20-2 395-923). In a few lines:
as §1

Sequence of ZNF721 DBD1 (Q8TF20 17-449): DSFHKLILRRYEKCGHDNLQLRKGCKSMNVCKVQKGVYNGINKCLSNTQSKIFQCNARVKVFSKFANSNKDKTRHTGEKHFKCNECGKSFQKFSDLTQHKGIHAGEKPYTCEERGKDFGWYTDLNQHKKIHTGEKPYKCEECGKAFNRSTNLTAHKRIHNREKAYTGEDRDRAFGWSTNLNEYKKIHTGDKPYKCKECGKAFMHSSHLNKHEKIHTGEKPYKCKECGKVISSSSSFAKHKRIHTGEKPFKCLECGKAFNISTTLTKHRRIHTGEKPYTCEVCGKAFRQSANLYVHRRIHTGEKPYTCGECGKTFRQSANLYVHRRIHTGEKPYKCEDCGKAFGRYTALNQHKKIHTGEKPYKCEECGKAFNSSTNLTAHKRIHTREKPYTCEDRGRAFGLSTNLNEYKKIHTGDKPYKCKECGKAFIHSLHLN
Sequence of ZNF721 DBD2 (Q8TF20 383-911): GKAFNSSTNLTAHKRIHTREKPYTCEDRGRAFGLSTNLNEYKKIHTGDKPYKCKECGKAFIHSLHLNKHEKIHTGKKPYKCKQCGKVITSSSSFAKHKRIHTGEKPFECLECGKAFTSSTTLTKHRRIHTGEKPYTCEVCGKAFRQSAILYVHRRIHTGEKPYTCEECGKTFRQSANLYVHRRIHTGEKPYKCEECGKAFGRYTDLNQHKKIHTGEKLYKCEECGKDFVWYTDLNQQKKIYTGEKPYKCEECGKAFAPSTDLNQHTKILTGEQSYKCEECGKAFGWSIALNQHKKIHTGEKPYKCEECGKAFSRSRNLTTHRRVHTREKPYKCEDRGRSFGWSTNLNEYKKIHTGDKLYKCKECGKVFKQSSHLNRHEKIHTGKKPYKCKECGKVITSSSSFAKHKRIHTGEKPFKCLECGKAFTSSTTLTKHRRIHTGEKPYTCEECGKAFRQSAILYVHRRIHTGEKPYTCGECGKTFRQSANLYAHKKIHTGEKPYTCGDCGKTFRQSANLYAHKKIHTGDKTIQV
Sequence of ZNF721 full-length (Q8TF20 other isoform, or with tags, fused parts or gaps): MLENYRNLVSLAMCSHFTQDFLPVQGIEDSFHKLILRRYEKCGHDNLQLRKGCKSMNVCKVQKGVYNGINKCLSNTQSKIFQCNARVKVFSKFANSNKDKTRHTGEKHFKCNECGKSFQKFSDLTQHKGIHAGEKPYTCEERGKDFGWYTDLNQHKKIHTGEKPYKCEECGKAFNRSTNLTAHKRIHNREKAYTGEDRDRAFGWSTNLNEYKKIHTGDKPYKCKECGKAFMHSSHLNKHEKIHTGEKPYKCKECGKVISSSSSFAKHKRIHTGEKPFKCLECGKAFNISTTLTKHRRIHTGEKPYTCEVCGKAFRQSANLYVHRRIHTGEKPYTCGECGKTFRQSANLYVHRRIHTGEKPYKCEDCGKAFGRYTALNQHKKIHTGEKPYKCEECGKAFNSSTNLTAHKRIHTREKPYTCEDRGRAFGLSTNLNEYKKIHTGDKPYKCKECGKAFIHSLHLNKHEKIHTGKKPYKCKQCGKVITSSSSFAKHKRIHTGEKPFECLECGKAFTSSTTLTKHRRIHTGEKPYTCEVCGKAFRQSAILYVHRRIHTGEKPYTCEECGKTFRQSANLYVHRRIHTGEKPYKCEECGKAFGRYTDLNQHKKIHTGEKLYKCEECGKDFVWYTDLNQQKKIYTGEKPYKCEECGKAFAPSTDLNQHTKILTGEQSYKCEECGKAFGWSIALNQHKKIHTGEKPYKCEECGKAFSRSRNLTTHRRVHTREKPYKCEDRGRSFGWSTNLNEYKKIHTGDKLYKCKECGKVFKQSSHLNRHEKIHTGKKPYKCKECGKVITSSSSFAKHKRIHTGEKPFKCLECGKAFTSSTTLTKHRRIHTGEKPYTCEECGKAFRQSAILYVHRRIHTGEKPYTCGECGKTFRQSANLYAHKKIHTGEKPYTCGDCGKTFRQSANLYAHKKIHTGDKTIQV

Take CCCACCCATC: the binding signal in the assay with ZNF721 full-length turned out to be 0.112 relative 10-mer count; with ZNF721 DBD1, 0.00514 relative 10-mer count; with ZNF721 DBD2, 0.00587 relative 10-mer count.

On to AAACAAGCAG, for which the binding signal with ZNF721 full-length was 0.212 relative 10-mer count; in the assay with ZNF721 DBD1, 0.00908 relative 10-mer count; in the assay with ZNF721 DBD2, 0.149 relative 10-mer count.

For the sequence GCCCACCACC, the binding signal with ZNF721 full-length came to 0.17 relative 10-mer count; with ZNF721 DBD1 it was 0.00688 relative 10-mer count; in the assay with ZNF721 DBD2, 0.00336 relative 10-mer count.

On to CCACCAACCC, for which the results for the binding signal with ZNF721 full-length, with ZNF721 DBD1 and with ZNF721 DBD2 were 0.156 relative 10-mer count, 0.0067 relative 10-mer count and 0.00491 relative 10-mer count, respectively.

Turning to GTGGGTGGGA, the binding signal with ZNF721 full-length was 0.137 relative 10-mer count; in the assay with ZNF721 DBD1, 0.00729 relative 10-mer count; with ZNF721 DBD2 it was 0.00563 relative 10-mer count.

As for CGCCCTCCCC, the binding signal with ZNF721 full-length was found to be 0.172 relative 10-mer count; in the assay with ZNF721 DBD1, 0.0066 relative 10-mer count; with ZNF721 DBD2, 0.00252 relative 10-mer count.

On to AGGGGGGGTG, for which the binding signal with ZNF721 full-length was 0.108 relative 10-mer count; with ZNF721 DBD1 it was 0.00422 relative 10-mer count; in the assay with ZNF721 DBD2, 0.00252 relative 10-mer count.

For ACCCACCCCT, the binding signal with ZNF721 full-length stood at 0.134 relative 10-mer count; with ZNF721 DBD1, 0.00541 relative 10-mer count; with ZNF721 DBD2 it was 0.00324 relative 10-mer count.

Regarding CCCCCCCGAC, the values for the binding signal with ZNF721 full-length, with ZNF721 DBD1 and with ZNF721 DBD2 were 0.115 relative 10-mer count, 0.00408 relative 10-mer count and 0.00288 relative 10-mer count, respectively.

As for CGCTTTTTTC, the binding signal with ZNF721 full-length stood at 0.258 relative 10-mer count; with ZNF721 DBD1, 0.0622 relative 10-mer count; with ZNF721 DBD2, 0.0303 relative 10-mer count.

With ACCCCACCGC, the results for the binding signal with ZNF721 full-length, in the assay with ZNF721 DBD1 and in the assay with ZNF721 DBD2 were 0.106 relative 10-mer count, 0.00408 relative 10-mer count and 0.00336 relative 10-mer count, respectively.

Consider CCCCTCGCCC, for which the values for the binding signal in the assay with ZNF721 full-length, with ZNF721 DBD1 and in the assay with ZNF721 DBD2 were 0.161 relative 10-mer count, 0.00665 relative 10-mer count and 0.00372 relative 10-mer count, respectively.

For CCCCACCACC, the binding signal with ZNF721 full-length was determined as 0.447 relative 10-mer count; with ZNF721 DBD1, 0.0213 relative 10-mer count; in the assay with ZNF721 DBD2 it was 0.00767 relative 10-mer count.

Take CCCACCGCCA: the binding signal with ZNF721 full-length came to 0.13 relative 10-mer count; with ZNF721 DBD1, 0.00422 relative 10-mer count; with ZNF721 DBD2 it was 0.00563 relative 10-mer count.

For CCACACCCAC, the binding signal with ZNF721 full-length worked out at 0.128 relative 10-mer count; with ZNF721 DBD1, 0.00605 relative 10-mer count; with ZNF721 DBD2, 0.00515 relative 10-mer count.

As to CGAAAAAAGC, the values for the binding signal with ZNF721 full-length, with ZNF721 DBD1 and with ZNF721 DBD2 were 0.221 relative 10-mer count, 0.0584 relative 10-mer count and 0.0645 relative 10-mer count, respectively.

As to GGTGGTGGGA, the binding signal with ZNF721 full-length came to 0.157 relative 10-mer count; in the assay with ZNF721 DBD1 it was 0.00784 relative 10-mer count; with ZNF721 DBD2, 0.00455 relative 10-mer count.

In the case of AGGGGGGTGG, the binding signal with ZNF721 full-length was 0.157 relative 10-mer count; with ZNF721 DBD1 it was 0.00835 relative 10-mer count; with ZNF721 DBD2, 0.00407 relative 10-mer count.

Consider GCATACCCAA, for which the binding signal with ZNF721 full-length was determined as 0.217 relative 10-mer count; in the assay with ZNF721 DBD1 it was 0.00968 relative 10-mer count; with ZNF721 DBD2 it was 0.192 relative 10-mer count.
